Results on 40 compounds are retold here after PubChem BioAssay (Tox21).

Each structure is given as a SMILES string. Several values for one entry are separate records, joined by “and”; a condition that tells them apart may be missing. Equal values may be shown once. Inconclusive results are not listed. Activity calls are given as the source filed them. The call rests on the fitted dose curve; in most records, active means well fitted inhibition curve with a large enough effect in the repeat runs; inconclusive means weak or mixed curves; inactive means no such curve, though single readings can be large or run the other way.
On the % scale 0 is the no-effect control and ±100 the full control effect; potency means the concentration at half of the fitted maximal effect.

Sequence of Cytochrome P450 1A2 (Homo sapiens) (P05177 whole entry, looked up): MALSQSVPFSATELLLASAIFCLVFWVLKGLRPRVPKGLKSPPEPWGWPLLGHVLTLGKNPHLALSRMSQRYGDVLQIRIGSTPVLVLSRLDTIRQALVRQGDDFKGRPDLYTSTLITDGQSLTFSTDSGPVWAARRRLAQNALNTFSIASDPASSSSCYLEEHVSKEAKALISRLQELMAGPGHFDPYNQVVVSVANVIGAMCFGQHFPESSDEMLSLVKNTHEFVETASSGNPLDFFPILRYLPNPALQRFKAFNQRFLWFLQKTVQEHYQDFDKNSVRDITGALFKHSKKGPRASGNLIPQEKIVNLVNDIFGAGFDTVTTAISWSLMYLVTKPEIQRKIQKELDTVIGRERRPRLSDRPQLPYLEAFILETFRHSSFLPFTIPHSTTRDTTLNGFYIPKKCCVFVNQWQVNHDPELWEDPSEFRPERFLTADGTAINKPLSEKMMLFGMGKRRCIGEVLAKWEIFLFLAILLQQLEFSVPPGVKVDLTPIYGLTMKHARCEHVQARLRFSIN

For the assay, the target named is Cytochrome P450 1A2 (Homo sapiens) (UniProt P05177). The experiment in a line: Cytochrome P450 Family 1 Subfamily A Member 2 (CYP1A2) small molecule antagonists: luciferase reporter qHTS assay (AID 1671199). Further: nearly all actives have a fitted effect of over 50% in size. The settings on record: P450-Glo CYP1A2 enzyme, luciferin luminescence, 1 h; series mostly up to 115 µM. The text has this:
National Center for Advancing Translational Sciences [NCATS]
U.S. Environmental Protection Agency [EPA]
National Institutes of Environmental Health Sciences [NIEHS]
National Toxicology Program [NTP]
U.S. Food and Drug Administration [FDA]
Cytochrome P450 (CYP) enzymes are membrane-bound hemeproteins that play a key role in metabolism of drugs and xenobiotics. Evaluation of the effect of chemicals on CYP isozymes is useful to minimize the adverse drug reactions and toxicities in drug development process. Tox21 chemicals were tested for their effect on CYP enzyme activities by using P450-Glo (TM) screening systems (Promega Corporation, Madison, WI). These systems provide a luminescent method containing proluciferin substrates and are converted to luciferin products by CYP isozymes. The luciferin products formed are detected with a luciferin detection reagent, and the amount of light produced is proportional to CYP activity. P450-Glo (TM) CYP1A2 screening system (Catalog. No. V9770) was used to detect the compounds that interfere in CYP1A2 activity. The positive control compound used for CYP1A2 assay is furafylline (Sigma-Aldrich, St. Louis, MO).
Tox21 Assay Protocol Summary:
Two ul of enzyme-substrate mix was dispensed into medium binding white/solid 1536-well plates (Greiner Bio-One North America Inc., Monroe, NC) using a BioRaptr Flying Reagent Dispenser (FRD, Beckman Coulter, Brea, CA). Compounds dissolved in DMSO and positive control (furafyllline) were transferred to the assay plates at 23 nl using a Pintool station (Wako, San Diego, CA). The assay plates were incubated at room temperature for 10 min. Then 2 ul of NADPH regeneration solution was added to each well of the assay plates using an FRD and incubated at room temperature for 1 h. The reaction was stopped by adding 4 ul of detection reagent using an FRD and after 20 min incubation at room temperature the luminescence signal was measured using a ViewLux plate reader (Perkin Elmer, Shelton, CT). Data were expressed as relative luminescence units.
For orientation: Reporter assays use an easily measured gene product as a stand-in for the process of interest.
Consider `Cc1ccc(C(=O)Cl)cc1`, for which the Potency result was “inactive”. With `C=COCCCl`, the Potency result is “inactive”.

Turning to `Cl/C=C\CCl`, the Potency is 35.6 µM (active). On the same count and under the same terms, the result for `N#CCCO` reads “inactive”. Turning to `O=C1NCN(c2ccccc2)C12CCN(CC1COc3ccccc3O1)CC2` (stereo not given), the Potency result is “inactive”.

As for `[Cl][Sb]([Cl])[Cl]`, the Potency result is “inactive”. As for `O=C1c2ccccc2C(=O)C1C(=O)C(c1ccccc1)c1ccc(Cl)cc1` (stereo not given), the Potency is 20 µM (active). The same measure, in the same setting: the result for `CC(C)N1C(=O)N(c2ccccc2)CSC1=NC(C)(C)C` reads 31.7 µM (active); that for `CC(Cc1ccc(C(C)(C)C)cc1)CN1C[C@@H](C)O[C@@H](C)C1` (stereo not given in full), 39.9 µM (active).

Take `CC(C)CCCCCCCOP(=O)(Oc1ccccc1)Oc1ccccc1`: the Potency was 28.4 µM (active). For the compound `Cc1cc(C)cc(OP(=O)(Oc2cc(C)cc(C)c2)Oc2cc(C)cc(C)c2)c1`, the Potency was 22.8 µM (active).

As for `CC(=[OH+])/C=C(/C)[O-].CC(=[OH+])/C=C(\C)[O-].CC(=[OH+])/C=C(\C)[O-].[Al]`, the Potency result was “inactive”. Take `Nc1ccc(Sc2ccc(N)cc2)cc1`: the Potency is 35.6 µM (active). In the case of `C[C@@H](Oc1ccc(Cl)cc1Cl)C(=O)O`, the Potency entry was “inactive”. With `O=C/C(Cl)=C(/Cl)C(=O)O`, the Potency entry is “inactive”. In the case of `C[C@]12CC[C@H](O)C[C@H]1CC[C@@H]1[C@@H]2C[C@@H](O)[C@]2(C)[C@@H](C3=CC(=O)OC3)CC[C@]12O`, the Potency entry was “inactive”.

Take `CCOP(=S)(OCC)SCS(=O)(=O)C(C)(C)C`: the Potency was 44.8 µM (active). With `CC(C)(COCC1CO1)COCC1CO1` (stereo not given), the Potency entry is “inactive”. In the case of `N#CCCC(Br)(C#N)CBr` (stereo not given), the Potency was 15.9 µM (active).

For the compound `CC(C)C(=O)Cl`, the Potency entry was “inactive”. Turning to `Oc1ccc(I)cc1`, the Potency was 39.9 µM (active). Take `N#CNC#N`: the Potency entry is “inactive”. As for `C1CCC2CCCCC2C1` (stereo not given), the Potency entry is “inactive”. On to `CC(C)(C)c1ccc(CSc2cnn(C(C)(C)C)c(=O)c2Cl)cc1`, for which the Potency was 25.2 µM (active). Consider `O=[N+]([O-])c1ccc(Oc2ccc(C(F)(F)F)cc2[N+](=O)[O-])cc1`, for which the Potency is 31.7 µM (active).

In the case of `COc1cccc(C(=O)CCN[C@@H](C)[C@H](O)c2ccccc2)c1`, the Potency was 24.5 µM (active). For the compound `COc1ccc(N)cc1N`, the Potency is 6.53 µM (active) and 38.3 µM (active). In the case of `BrC(Br)Br`, the Potency was 44.8 µM (active). As to `O=C(O)C1C2CCC(O2)C1C(=O)O` (stereo not given), the Potency entry was “inactive”.

Consider `CCCCOP(=O)(CCCC)OCCCC`, for which the Potency was 31.7 µM (active). For the compound `COP(=O)(OC)SCn1c(=O)oc2cc(Cl)cnc21`, the Potency was 39.9 µM (active).

For the compound `CC(C)(C)c1cc([N+](=O)[O-])cc(C(C)(C)C)c1O`, the Potency was 31.7 µM (active). Still for that read-out and setting: next, `[CH3][Hg][Cl]`: “inactive”. For the compound `Cc1ccc(OP(=O)(Oc2ccccc2)Oc2ccccc2)cc1`, the Potency is 11.4 µM (active).

For the compound `CCCCCCCCCBr`, the Potency entry was “inactive”. As to `O=CC(Br)(Br)Br`, the Potency was 28.2 µM (active). Still for that read-out and setting: next, `Nc1ccc(Cc2ccc(N)c(Cl)c2)cc1Cl`: 27.3 µM (active). As for `Brc1c(Br)c(Br)c(Oc2c(Br)c(Br)c(Br)c(Br)c2Br)c(Br)c1Br`, the activity change, negative = inhibition was -11% [at 23.6 µM] (inactive). Take `CCOc1cc(C(C)(C)C)ccc1C1COC(c2c(F)cccc2F)=N1` (stereo not given): the Potency was 24.2 µM (active). On to `CCOC(=O)c1ccccc1S(=O)(=O)NC(=O)Nc1nc(Cl)cc(OC)n1`, for which the Potency entry is “inactive”.
